This is part of a sample that, as a whole, favours compounds with a hit. Of some 83,000 tested, about 20% had one in any assay.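 Cells were grown in 96-well plates and exposed to the test compound at a single concentration for 48 hours; results are reported as percent growth, with values below 10 considered active.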 Unmarked numbers belong to inactive results. Calls of active or inactive are those of the source.
The compounds below were run on SK-OV-3 ovarian (assay: NCI-60 one-dose screen, 48 h (100 = growth as untreated, 0 = no growth, -100 = all killed)). Settings: 10 µM unless noted.

SMILES | growth
COc1ccc(O)c(N=Nc2nccs2)c1 | 85.2%
CCc1nc(N)nc(N)c1C#CC(C)c1cc(-c2ccnc(C)c2)c2oc(C)nc2c1 (stereo not drawn) | 16.8%
CC(=O)Nc1ccc(-n2c(O)c(/C=N/NC(=O)Cc3ccccc3Nc3c(Cl)cccc3Cl)sc2=S)cc1 | 111%
O=Nc1c(O)c(Cl)cc2ccccc12 | 81.4%
FC(F)(F)c1ccc(-c2cn3nc(-c4c[nH]c5ccc(Br)cc45)sc3n2)cc1 | 92.7%
Cn1cc(-c2nonc2-c2c[nH]c3ccccc23)c2cccnc21 | 41.7%
Cn1cc(-c2nonc2-c2cn(C)c3ccc(F)cc23)c2ccccc21 | 41.5%
Brc1ccc(-c2csc(Nc3ccccn3)n2)cc1 | 82.7%
Clc1ccc2c(NCCNc3nc(N4CCOCC4)nc4ccccc34)ccnc2c1 | -37.8% (active)
COc1ccc(-c2cc(-c3ccc(Nc4ccnc5cc(Cl)ccc45)cc3)nc(N3CCOCC3)n2)cc1 | 101%
COc1cc2c(cc1-c1c(C)noc1C)ncc1nc(C3CCCC3)n([C@H](C)COC(F)F)c12 | 7.48% (active)
CCOc1cc2ncc(C#N)c(Nc3ccc(OCc4cccc(F)c4)c(Cl)c3)c2cc1NC(=O)CCCCC1CCSS1 (stereo not drawn) | 83.7%
Oc1ccccc1-c1nnc(CNc2ccc(Cl)cc2)o1 | 19.5%
COc1cc2c(cc1-c1c(C)noc1C)ncc1nc(C3CCCCC3)n([C@H](C)COC(F)F)c12 | 12.5%
COc1cc(/C=C/C(=O)Nc2cccnc2Nc2ccc(F)cc2)cc(OC)c1OC | 107%
Cn1c(NCCc2ccc(O)c(O)c2)nc2c1c(=O)n(Cc1ccc(Cl)c(Cl)c1)c(=O)n2C | 81%
Cc1ccc(C2=NN3C(C2)c2cc(Br)ccc2OC32CCN(Cc3ccccc3)CC2)o1 (stereo not drawn) | 93.7%
O=C1/C(=C/C(Cl)=C/c2ccccc2)SC(=S)N1CCc1ccc(O)cc1 | 34.8%
NC(=O)c1cc(Br)ccc1NC(=O)/C=C/c1ccccc1 | 31.1%
CC(O)CN(CC(C)O)c1ccc2c(c1)Cc1cc([N+](=O)[O-])ccc1-2 (stereo not drawn) | 108%
C=C1C(=O)O[C@H]2[C@H]1CC/C(COC(=O)c1cc3cc(OC)ccc3[nH]1)=C\CC[C@@]1(C)O[C@@H]21 | 50.6%
COc1cc(C(=O)/C=C/c2cccnc2Nc2ccc(Cl)cc2)cc(OC)c1OC | -5.2% (active)
O=c1cc(CSc2nnc(SCc3cc(=O)oc4c3ccc3ccccc34)o2)c2ccc3ccccc3c2o1 | 98.8%
